# Measured values: PubChem BioAssay
# Where “and” joins values, the source holds several entries; their conditions need not be identical. Equal entries are not always repeated. Some compounds were tested as several samples or in several runs, with calls that do not always agree. Calls of active or inactive are those of the source. Unless noted, how the calls were made is not given here.
# Assay: P. berghei load reduction in hepatocytes – cell-based, HepG2, luciferase luminescence, HepG2 viability, primary screen (AID 624349; in the data active means parasite load remaining mostly below about 12%, no sharp cut-off; inactive means mostly above about 10%;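 further: 100% = mean of DMSO negative control wells on the same plate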)
# Conditions: P. berghei liver stage in HepG2, luciferase luminescence, concentration not given here; parasite load remaining: stronger effect = lower value; viability: measured here: HepG2 viability without parasites
Compound,parasite load remaining,viability
Nc1nc(Nc2ccc(S(N)(=O)=O)cc2)nn1C(=O)c1c(F)cccc1F,42.7% (inactive),170%
COc1cc2nccc(Oc3ccc(NC(=O)Nc4cc(C)on4)c(Cl)c3)c2cc1OC,25.6% (inactive),70.1%
N#Cc1c(NC(=O)c2cccc3ccccc23)sc2c1CCCC2,47.8% (inactive),98%

# Assay: liver-stage malaria parasite load reduction – cell-based, known kinase inhibitor set, luminescence, hepatoma host viability (AID 624392);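 further: infected cells incubated roughly two days before readout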
# Conditions: Plasmodium liver stage in hepatoma cells, luciferase luminescence, concentration not given here; liver cell % of control: measured here: host liver cell viability; parasite % of control: stronger effect = lower value
Compound,parasite % of control,liver cell % of control
N#CCNC(=O)c1ccc(-c2ccnc(Nc3ccc(N4CCOCC4)cc3)n2)cc1,0.479% (inactive) and 0.449% (inactive) and 0.525% (active),71.7% and 64% and 76%
Nc1nc(Nc2ccc(S(N)(=O)=O)cc2)nn1C(=O)c1c(F)cccc1F,8.09% (inactive) and 28.9% (inactive) and 97.5% (inactive),60.7% and 62.5% and 90.9%
N#Cc1c(NC(=O)c2cccc3ccccc23)sc2c1CCCC2,217% (inactive),69%
COC(=O)c1ccc2c(C(=Nc3ccc(N(C)C(=O)CN4CCN(C)CC4)cc3)c3ccccc3)c(O)[nH]c2c1,197% (inactive) and 560% (inactive) and 349% (inactive),156% and 81.4% and 93.4%
Cc1ccc(F)c(NC(=O)Nc2ccc(-c3cccc4[nH]nc(N)c34)cc2)c1,112% (inactive) and 141% (inactive) and 35.1% (inactive),57% and 72.1% and 102%
